This is part of a sample that, as a whole, favours compounds with a hit. Of some 79,000 tested, about 15% had one in any assay. Active and inactive are the calls of the source. Rule as the data show it: active = growth inhibition above about 70%; inactive = the rest.
Key:
[1] = NCI Yeast Anticancer Drug Screen. Data for the rad52 strain (AID 147);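 also: 0% = growth of vehicle-treated control cultures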; conditions: S. cerevisiae rad52 mutant growth inhibition, stronger effect = higher value
Method in brief: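 Read-out: growth inhibition versus vehicle-treated controls. Cells were a DNA repair-deficient yeast strain treated with compounds.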

[2] = NCI Yeast Anticancer Drug Screen. Data for the wt1 strain (AID 149);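 also: 0% = growth of vehicle-treated wt1 cultures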; conditions: S. cerevisiae wt1 strain (SPY 50644) growth inhibition, stronger effect = higher value
Method in brief: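 The wt1 strain was treated with compounds, and growth was compared with vehicle-treated cultures to give inhibition.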

[3] = NCI Yeast Anticancer Drug Screen. Data for the rad50EPP+ strain (AID 151);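 also: 0% = growth of vehicle-treated control cultures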; conditions: S. cerevisiae rad50 mutant strain, stronger effect = higher value
Method in brief: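 Growth inhibition read against vehicle controls in rad50EPP+ yeast, a strain altered in DNA damage repair, after compound exposure.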

[4] = NCI Yeast Anticancer Drug Screen. Data for the mgt1 strain (AID 153); conditions: S. cerevisiae mgt1 mutant growth inhibition, stronger effect = higher value
Method in brief: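 mgt1 yeast grown with test compound; read-out is growth inhibition versus vehicle-treated cultures.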

[5] = NCI Yeast Anticancer Drug Screen. Data for the rad50 strain (AID 155);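 also: 0% = growth of vehicle-only cultures of the same strain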; conditions: S. cerevisiae rad50 strain growth inhibition, stronger effect = higher value
Method in brief: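 Cells are treated with compound, grown, and their growth is then scored against vehicle-only cultures of the same repair-deficient yeast strain.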

[6] = NCI Yeast Anticancer Drug Screen. Data for the mec2-1 strain (AID 157); conditions: S. cerevisiae mec2-1 strain, stronger effect = higher value
Method in brief: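 Yeast mec2-1 mutant treated with compound. Readout: growth inhibition vs vehicle controls.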

[7] = NCI Yeast Anticancer Drug Screen. Data for the rad14 strain (AID 159);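 also: 0% = growth of vehicle-treated control cultures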; conditions: S. cerevisiae rad14 strain growth inhibition, stronger effect = higher value
Method in brief: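 Readout: yeast growth inhibition, referenced to vehicle-only cultures. Strain bears a defined alteration in DNA damage repair.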

[8] = NCI Yeast Anticancer Drug Screen. Data for the sgs1 mgt1 strain (AID 161);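 also: 0% = growth of cultures given vehicle only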; conditions: S. cerevisiae sgs1 mgt1 strain, stronger effect = higher value
Method in brief: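 Mutant yeast exposed to compound; growth scored against vehicle-only wells.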

[9] = NCI Yeast Anticancer Drug Screen. Data for the CLN2oe strain (AID 163);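 also: 0% = growth of vehicle-only control cultures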; conditions: S. cerevisiae CLN2oe strain, stronger effect = higher value
Method in brief: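 Read-out: yeast growth inhibition, expressed relative to vehicle-only controls. The strain bears an engineered cell-cycle alteration.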

[10] = NCI Yeast Anticancer Drug Screen. Data for the cln2 rad14 strain (AID 165);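 also: 0% = growth equal to vehicle treated cultures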; conditions: S. cerevisiae cln2 rad14 strain, stronger effect = higher value
Method in brief: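 cln2 rad14 yeast strain; compound exposure; growth inhibition read vs vehicle controls.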

[11] = NCI Yeast Anticancer Drug Screen. Data for the bub3 strain (AID 167); conditions: S. cerevisiae bub3 mutant strain, stronger effect = higher value
Method in brief: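 Part of a panel of yeast mutants defective in DNA damage repair or cell cycle regulation. Each strain is grown with compound, and inhibition is calculated relative to solvent-treated cultures.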

[12] = NCI Yeast Anticancer Drug Screen. Data for the wt2 strain (AID 169);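 also: 0% = growth of vehicle-treated yeast cultures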; conditions: S. cerevisiae wt2 strain growth inhibition, stronger effect = higher value
Method in brief: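 Read-out: growth inhibition versus vehicle-treated control cultures after compound exposure of the yeast strain.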

[13] = NCI Yeast Anticancer Drug Screen. Data for the mlh1 strain (AID 171);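 also: 0% = growth of vehicle-treated control cultures of the same strain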; conditions: S. cerevisiae mlh1 strain growth inhibition, stronger effect = higher value
Method in brief: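 Read-out: growth inhibition versus vehicle controls. Strain: engineered yeast with a defined DNA repair or cell cycle defect, compound-treated.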

[14] = NCI Yeast Anticancer Drug Screen. Data for the sgs1 strain (AID 173);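 also: 0% = growth of vehicle-only control cultures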; conditions: S. cerevisiae sgs1 mutant, stronger effect = higher value
Method in brief: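 Read-out: yeast growth inhibition relative to vehicle controls, following compound exposure of a strain with a defined DNA repair/cell cycle alteration.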

[15] = NCI Yeast Anticancer Drug Screen. Data for the mlh1 rad18 strain (AID 175); conditions: S. cerevisiae mlh1 rad18 strain growth inhibition, stronger effect = higher value
Method in brief: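 Yeast w/ defined DNA-repair lesions; compound exposure; growth vs vehicle controls → % inhibition.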

[16] = NCI Yeast Anticancer Drug Screen. Data for the rad18 strain (AID 177); conditions: S. cerevisiae rad18 mutant growth inhibition, stronger effect = higher value
Method in brief: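 Readout: growth inhibition vs vehicle controls. Cells: genetically altered yeast strain, DNA repair defect.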

[17] = at 5.0 µM (retest, dose inferred, filed as 0.5)
[18] = at 50.0 µM (retest, dose inferred, filed as 5.0)

Measured: growth inhibition

Nc1cc2ccccc2cc1N
active: [3]; at 100.0 µM 76% | [5]; at 50.0 µM 89.3% | [6]; at 50.0 µM 91.5% | [8]; at 50.0 µM 88.7% | [10]; [18] 70% | [10]; at 50.0 µM 90.1% | [11]; [18] 95% | [11]; at 50.0 µM 90.5% | [15]; at 50.0 µM 90.8%
inactive: [1]; at 1.2 µM -47% | [1]; at 3.7 µM -35% | [1]; at 11.0 µM -41% | [1]; at 33.0 µM -39% | [1]; at 100.0 µM 25% | [2]; at 1.2 µM -28% | [2]; at 3.7 µM -14% | [2]; at 11.0 µM -17% | [2]; at 33.0 µM 3% | [2]; at 100.0 µM 20% | [3]; at 1.2 µM -37% | [3]; at 3.7 µM -13% | [3]; at 11.0 µM 40% | [3]; at 33.0 µM 59% | [4]; at 1.2 µM -30% | [4]; at 3.7 µM -42% | [4]; at 11.0 µM -33% | [4]; at 33.0 µM -23% | [4]; at 100.0 µM -18% | [5]; at 1.2 µM -33% | [5]; at 3.7 µM -23% | [5]; [17] 14% | [5]; at 11.0 µM -26% | [5]; at 33.0 µM 12% | [5]; [18] 17% | [5]; at 100.0 µM 63% | [6]; at 1.2 µM -41% | [6]; at 3.7 µM -45% | [6]; [17] 4% | [6]; at 11.0 µM -46% | [6]; at 33.0 µM -35% | [6]; [18] 15% | [6]; at 100.0 µM -15% | [7]; at 1.2 µM -15% | [7]; at 3.7 µM -17% | [7]; at 11.0 µM -13% | [7]; at 33.0 µM -16% | [7]; at 100.0 µM 6% | [8]; [17] 19% | [8]; [18] 26% | [9]; at 1.2 µM 10% | [9]; at 3.7 µM 4% | [9]; at 11.0 µM 4% | [9]; at 33.0 µM 23% | [9]; at 100.0 µM 45% | [10]; [17] 21% | [11]; at 1.2 µM -35% | [11]; at 3.7 µM -36% | [11]; [17] 25% | [11]; at 11.0 µM -30% | [11]; at 33.0 µM -38% | [11]; at 100.0 µM 24% | [12]; at 1.2 µM -18% | [12]; at 3.7 µM -18% | [12]; at 11.0 µM -25% | [12]; at 33.0 µM -34% | [12]; at 100.0 µM -28% | [13]; at 1.2 µM -22% | [13]; at 3.7 µM -22% | [13]; at 11.0 µM -18% | [13]; at 33.0 µM -11% | [13]; at 100.0 µM 16% | [14]; at 1.2 µM 13% | [14]; at 3.7 µM 20% | [14]; at 11.0 µM 16% | [14]; at 33.0 µM 33% | [14]; at 100.0 µM 63% | [15]; [17] 6% | [15]; [18] 40% | [16]; at 1.2 µM -22% | [16]; at 3.7 µM -26% | [16]; at 11.0 µM -16% | [16]; at 33.0 µM -1% | [16]; at 100.0 µM 46%

COc1ccc(C(C)c2cc3c(cc2OC(C)O)OCO3)cc1 (stereo unspecified)
active: [1]; at 100.0 µM 89% | [2]; at 100.0 µM 88% | [4]; at 100.0 µM 95% | [5]; at 100.0 µM 96% | [6]; at 100.0 µM 87% | [13]; at 100.0 µM 92% | [14]; at 100.0 µM 92% | [16]; at 100.0 µM 90%
inactive: [1]; at 1.2 µM -2% | [1]; at 3.7 µM -3% | [1]; at 11.0 µM -1% | [1]; at 33.0 µM 1% | [2]; at 1.2 µM -2% | [2]; at 3.7 µM -3% | [2]; at 11.0 µM -4% | [2]; at 33.0 µM -4% | [3]; at 1.2 µM 0% | [3]; at 3.7 µM 15% | [3]; at 11.0 µM 15% | [3]; at 33.0 µM 33% | [3]; at 100.0 µM 36% | [4]; at 1.2 µM -3% | [4]; at 3.7 µM -2% | [4]; at 11.0 µM -3% | [4]; at 33.0 µM -2% | [5]; at 1.2 µM -6% | [5]; at 3.7 µM -46% | [5]; [17] 4% | [5]; at 11.0 µM 26% | [5]; at 33.0 µM 3% | [5]; [18] 11% | [5]; at 50.0 µM 18.8% | [6]; at 1.2 µM -3% | [6]; at 3.7 µM -2% | [6]; [17] 3% | [6]; at 11.0 µM -1% | [6]; at 33.0 µM -2% | [6]; [18] 31% | [6]; at 50.0 µM 0.2% | [7]; at 1.2 µM -1% | [7]; at 3.7 µM -2% | [7]; at 11.0 µM -1% | [7]; at 33.0 µM 4% | [7]; at 100.0 µM 69% | [8]; [17] 2% | [8]; [18] 37% | [8]; at 50.0 µM 58.5% | [9]; at 1.2 µM 4% | [9]; at 3.7 µM 1% | [9]; at 11.0 µM 2% | [9]; at 33.0 µM 1% | [9]; at 100.0 µM 38% | [10]; [17] 3% | [10]; [18] 1% | [10]; at 50.0 µM -31.5% | [11]; at 1.2 µM 0% | [11]; at 3.7 µM 6% | [11]; [17] 7% | [11]; at 11.0 µM 20% | [11]; at 33.0 µM 43% | [11]; [18] 52% | [11]; at 50.0 µM 25.4% | [11]; at 100.0 µM 64% | [12]; at 1.2 µM 3% | [12]; at 3.7 µM -1% | [12]; at 11.0 µM -2% | [12]; at 33.0 µM -2% | [12]; at 100.0 µM 32% | [13]; at 1.2 µM -2% | [13]; at 3.7 µM -3% | [13]; at 11.0 µM -1% | [13]; at 33.0 µM 1% | [14]; at 1.2 µM -3% | [14]; at 3.7 µM -1% | [14]; at 11.0 µM 5% | [14]; at 33.0 µM 25% | [15]; [17] -1% | [15]; [18] 52% | [15]; at 50.0 µM 50.6% | [16]; at 1.2 µM -2% | [16]; at 3.7 µM 4% | [16]; at 11.0 µM 7% | [16]; at 33.0 µM 18%

C[n+]1c(-c2ccc(/C=N/NC(=O)c3ccc(C(=O)N/N=C/c4ccc(-c5cn6ccccc6[n+]5C)cc4)cc3)cc2)cn2ccccc21
active: [3]; at 3.7 µM 86% | [3]; at 11.0 µM 94% | [3]; at 33.0 µM 94% | [3]; at 100.0 µM 94% | [4]; at 33.0 µM 84% | [4]; at 100.0 µM 71% | [5]; [18] 92% | [5]; at 50.0 µM 81.2% | [5]; at 100.0 µM 79%
inactive: [1]; at 1.2 µM 5% | [1]; at 3.7 µM 14% | [1]; at 11.0 µM 29% | [1]; at 33.0 µM 54% | [1]; at 100.0 µM 60% | [2]; at 1.2 µM 9% | [2]; at 3.7 µM 16% | [2]; at 11.0 µM 26% | [2]; at 33.0 µM 25% | [2]; at 100.0 µM 25% | [3]; at 1.2 µM 69% | [4]; at 1.2 µM 13% | [4]; at 3.7 µM 22% | [4]; at 11.0 µM 42% | [5]; at 1.2 µM 6% | [5]; at 3.7 µM 10% | [5]; [17] 15% | [5]; at 11.0 µM 16% | [5]; at 33.0 µM 55% | [6]; at 1.2 µM 7% | [6]; at 3.7 µM 13%

Source: PubChem BioAssay (NCI)
